Compound activity: PubChem, Paczesny and Yang Labs, IUPUI and University of Michigan
This is one part of a sample in which hits are shown more often than they occur.
ST2 IL33 inh – IL1RL1 inhibition; AlphaLISA ST2-Fc/biotin-IL-33 interaction, 1 h; inhibition, % for hits at 17 µM; 78,000 tested, 2.3% active; AID 1259354; in the data active = inhibition above about 30%
Target sequence (Q01638 whole entry, looked up): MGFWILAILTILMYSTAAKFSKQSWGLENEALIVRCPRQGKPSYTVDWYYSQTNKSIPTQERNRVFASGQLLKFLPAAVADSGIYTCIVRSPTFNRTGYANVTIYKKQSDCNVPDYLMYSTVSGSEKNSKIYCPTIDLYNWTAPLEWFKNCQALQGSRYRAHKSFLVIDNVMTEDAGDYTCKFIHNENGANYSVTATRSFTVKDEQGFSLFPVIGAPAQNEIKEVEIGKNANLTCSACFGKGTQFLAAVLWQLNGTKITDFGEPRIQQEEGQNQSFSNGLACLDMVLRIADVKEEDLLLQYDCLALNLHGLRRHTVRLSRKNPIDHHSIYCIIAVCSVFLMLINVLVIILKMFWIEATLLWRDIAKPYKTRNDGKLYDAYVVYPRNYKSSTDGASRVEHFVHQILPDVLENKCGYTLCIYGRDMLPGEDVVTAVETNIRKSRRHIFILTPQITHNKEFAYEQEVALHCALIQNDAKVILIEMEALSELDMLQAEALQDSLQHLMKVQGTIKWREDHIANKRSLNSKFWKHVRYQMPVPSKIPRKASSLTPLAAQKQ
Large screens that a line does not name were inactive; ! = a repeat was not active.

COc1ccc(CC(=O)Nc2ccc(I)cc2)cc1	none
CC(=O)Nc1ccc(Cl)c(C(=O)NCCC2=CC[C@H]3C[C@@H]2C3(C)C)c1	none
O=S(=O)(Nc1nc2ccccc2s1)c1ccccc1	none
O=C1CCCC2=C1C(c1ccccc1Cl)Nc1ccccc1N2 (stereo not drawn)	none
O=c1c2ccccc2nc(/C=C/c2ccccc2)n1Cc1ccccc1	none
Cc1cccc(-c2cnc(C)nc2C2CCCN(C(=O)/C=C/c3cc(F)ccc3F)C2)c1 (stereo not drawn)	none
CC(=O)Oc1ccc2c(=O)c(-c3csc(-c4ccccc4)n3)coc2c1	none
Oc1c(Cl)cc(Br)cc1C=Nc1ccc2ncccc2c1	none
O=c1c(CN2CCc3ccccc3C2)coc2ccccc12	none
CCOc1cc(-c2c(C#N)c(N)n3c(nc4ccccc43)c2C#N)ccc1OC	ST2 IL33 inh 37%
CCCCNC(=O)Cn1cnc2c1c(=O)n(C)c(=O)n2C	none
COc1ccc(-c2cc3ccccn3c2)c(OC)c1	ST2 IL33 inh 50.0%
O=C(Nc1nnc(COc2ccc(Br)cc2)s1)C1CCCCC1	none
O=C(Nc1ccccc1Cl)c1cc2ccccc2oc1=O	none
Cc1ccn2c(=O)cc(COc3cccc(NC(=O)c4ccco4)c3)nc2c1	none
Cc1oc(-c2ccccc2Cl)nc1CSCC(=O)NC1CCCC(C)C1C (stereo not drawn)	none
CC(c1nnc(SCC(=O)O)n1-c1ccccc1)n1ccnc1 (stereo not drawn)	ST2 IL33 inh 31%
COCCNC(=O)[C@@H](C)[C@@H]1CC[C@@]2(C)CC[C@H](NC(=O)C3CCCCC3)[C@@H](C)[C@@H]2[C@H]1O	none
Cc1ccc(N=Cc2nc(-c3ccccc3F)oc2O)c([N+](=O)[O-])c1	ST2 IL33 inh 34%
O=[N+]([O-])c1ccc(C2SCCN2S(=O)(=O)c2ccc(I)cc2)cc1 (stereo not drawn)	none
Cc1ccc(S(=O)(=O)N2CCN(C(=O)COc3ccccc3)C2c2ccccc2)cc1 (stereo not drawn)	none
COCCCNC(=O)c1cc2c(=O)n3cccc(C)c3nc2n1C	none
Cc1ccc(S(=O)(=O)N2CCN(C(=O)c3ccccc3)C2)cc1[N+](=O)[O-]	none
Cc1nonc1CN(C)C(=O)c1cn(CC2CCCCC2)nn1	none
Cc1ccc2nc(-c3cc(N=Cc4cccc([N+](=O)[O-])c4)ccc3O)[nH]c2c1	ST2 IL33 inh 43%
Cc1nc(Oc2ccc(F)cc2)c(C(N)=O)c(C)c1Cl	none
CCOc1ccc(C2C(C#N)=C(N)Oc3n[nH]c(C)c32)cc1 (stereo not drawn)	none
CC(=O)c1ccc(NC(=O)O[C@@H]2CO[C@H]3[C@@H]2OC[C@@H]3NC(=O)NC2CCCCC2)cc1	none
CCOC(=O)c1c(NC(=O)c2sc3ccccc3c2Cl)sc2c1CCN(C)C2	ST2 IL33 inh 38.0%
Cc1nnc2n1N=C(c1ccc(Cl)cc1)CS2	ST2 IL33 inh 39.0%!
CN(Cc1ccccc1)C(=O)c1nn(C)c2c1CC(N1CCN(c3ccccc3O)CC1)CC2 (stereo not drawn)	none
CC(=O)Nc1ccc(C2C(C#N)=C(N)OC3=C2C(=O)CC(C)C3)cc1 (stereo not drawn)	none
Cc1c(C(=O)NC2CCCC2)oc2ccc(S(=O)(=O)N3CCC4(CC3)OCCO4)cc12	none
O=C(NC[C@H]1O[C@@H](CO)[C@@H](O)[C@H]1N1CCN(c2ccc(F)cc2)CC1)c1cccc(F)c1	none
O=C(NCCS(=O)(=O)N1CCCC1)c1cccc2ccnn12	none
CN(Cc1ccc(-n2cccn2)cc1)C(=O)c1c[nH]c(=O)cn1	none
CCOc1ccc(NC(=O)COc2cc(C)ccc2C)cc1	none
CC1(C)CC(=O)C2=C(C1)OC(N)=C(C#N)C2c1ccccc1OCc1ccc(Cl)cc1 (stereo not drawn)	none
COc1cc(NC(=O)c2ccc(-c3ccccc3)cc2)c(OC)cc1Cl	none
COc1cc(/C=C2/OC(=O)c3c2cc(C)[nH]c3=O)ccc1O	none
Cc1[nH]n(-c2ccccc2)c(=O)c1C(c1ccco1)c1c(C)[nH]n(-c2ccccc2)c1=O	ST2 IL33 inh 51.0%
COCCc1ncc(CN2CCC3(CCCN(CC4CCC4)C3)C2)cn1 (stereo not drawn)	none
Cc1ccc(Nc2nc(-c3ccc([N+](=O)[O-])cc3)cs2)cc1C	ST2 IL33 inh 33.0%
O=C1c2ccccc2C(=O)c2c1cccc2S(=O)(=O)Nc1ccc(Cl)cc1	ST2 IL33 inh 52.0%
Cc1ccc2oc(=O)c(-c3nc4ccccc4s3)cc2c1	ST2 IL33 inh 36%
Cc1ccccc1S(=O)(=O)Nc1c(C)n(C)n(-c2ccccc2)c1=O	none
CCCN1C(=O)C(=O)c2cc(Br)ccc21	none
O=[N+]([O-])c1ccccc1S(=O)(=O)Nc1ccc(Cl)c(Cl)c1	none
COc1ccc(C(=O)CSc2nnc(C(O)c3ccccc3)n2-c2ccccc2)cc1 (stereo not drawn)	none
COc1ccc([C@@H]2C(C#N)=C(N)S[C@H]2C(=O)c2ccccc2)cc1	none
Cc1ccccc1OCc1nc(C#N)c(N2CCCC2)o1	ST2 IL33 inh 71%
CC(=O)N1CCC(N2C[C@H](O)C[C@H]2c2nc(-c3ccc(C(F)(F)F)cc3)no2)CC1	none
CCOc1ccc2c(=O)c(-c3nc4ccccc4s3)coc2c1	ST2 IL33 inh 30%
C=CCN1C(=O)c2ccccc2Sc2ccc(C(=O)OCC)cc21	none
Brc1ccc(-c2noc(COc3ccccc3)n2)cc1	none
Cc1c(C(=O)N2CCCC2)oc2ccc(S(=O)(=O)N3CCC4(CC3)OCCO4)cc12	none
Cc1ccc(O)c(C=Nc2ccc(Br)c3cccnc23)c1	ST2 IL33 inh 97%
O=C(N[C@H]1CCN2C(=O)c3ccccc3NC(=O)[C@H]12)C1CCCC1	none
CCOC(=O)C(C)(C)Sc1nc2c(c(=O)n1-c1ccc(Cl)cc1)SCC2	none
COc1ccc(CCN2C(=O)N(C)C(=O)C23CCN(Cc2nc4ccccc4s2)CC3)cc1	none
CN(CCNCCC(=O)Nc1cccc(Cl)c1)S(C)(=O)=O	none
CCc1ccc(S(=O)(=O)N2CCCN(S(=O)(=O)c3ccc(CC)cc3)CC2)cc1	none
O=C(N[C@H]1CCN2C(=O)[C@@H](Cc3c[nH]c4ccccc34)NC(=O)[C@H]12)c1ccccc1	ST2 IL33 inh 79%
CCC(C)OC(=O)C1=C(C)NC2=C(C(=O)C(C(=O)OC)C(C)C2)C1c1ccc(O)c(OC)c1 (stereo not drawn)	none
COc1ccc(CN2CCC(N3CCN(CCO)CC3)CC2)cc1OC	none
O=C(C1CC1)N1CCc2cc(Br)cc(S(=O)(=O)N3CCc4ccccc4C3)c21	none
O=C(c1ccc2c(c1)OCCO2)N1CCOC(CCc2ccccc2)C1 (stereo not drawn)	none
N#Cc1c([N+](=O)[O-])cc([N+](=O)[O-])cc1S(=O)(=O)Cc1ccccc1	none
CCOc1ccc(CNC(=O)CN2C(=O)C(CC)=C(c3ccc(OC)cc3)S2(=O)=O)cc1OC	none
O=c1c(O[C@@H]2O[C@@H](CO)[C@H](O)[C@H]2O)c(-c2ccc(O)c(O)c2)oc2cc(O)cc(O)c12	none
Cc1cc(NC(=O)c2ccc3c(c2)OCO3)nc2c1c(=O)oc1ccccc12	none
COC(=O)C1C(=O)C2=C(CC1C)NC(C)=C(C(=O)OC1CCCC1)C2c1ccc(OC)cc1 (stereo not drawn)	none
Cc1cccc(NC(=O)C(Cc2ccccc2)N2C(=O)C3C4C=CC(C4)C3C2=O)c1 (stereo not drawn)	none
Cc1ccc(S(=O)(=O)Nc2ccc(-c3nc4ccccc4[nH]3)cc2)cc1	none
CN1C(=O)N(Cc2cccnc2)C(=O)C12CCN(Cc1ccc(C#CC(C)(C)O)cc1)CC2	none
Cc1ccsc1C(=O)N(C)CC1CCN(CCc2cccc(C(F)(F)F)c2)CC1	none
Cc1ccc(S(=O)(=O)Nc2ccc(Cc3ccncc3)cc2)cc1	none
O=C(NCc1ccccc1)c1ccc2nc3cc(Cl)ccc3c(=O)n2c1	none
COc1ccc(C(=O)NC[C@H]2O[C@@H](CO)[C@@H](O)[C@H]2N2CCN(c3ccc(F)cc3)CC2)cc1	none
COc1cccc(OC)c1OC	none
COc1ccc(NC(=O)c2ccccc2Br)cc1	none
